# Experimental data: PubChem BioAssay (EPA / NIEHS)
# Active and inactive are the calls of the source. Rule for the calls: active = hit-call score of the fitted dose curve at least 0.9, where 1 is the maximum; inactive = score below 0.9.
# What was measured:
# [1] = BSK_hDFCGF_SRB: Viability Assessment in the BioMAP Diversity Plus: hDFCGF Assay (AID 2283061); conditions: primary human foreskin fibroblasts;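 note: cells exposed to compound for 24 h before the read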
# Summary of the method: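 Human foreskin primary fibroblasts were treated with compound and assessed 24 h after dosing. Total protein was measured by sulforhodamine B staining (0.1% SRB after 10% TCA fixation, 560 nm read) as a cytotoxicity marker, with bidirectional fitting against DMSO baseline.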
# [2] = read-out: TIMP metallopeptidase inhibitor 1 (TIMP1), TIMP1 (gene 7076); assay: BSK_hDFCGF_TIMP1: BioMAP Diversity Plus: hDFCGF Assay for TIMP metallopeptidase inhibitor 1 (TIMP1) Biomarker Activity (AID 2283062); conditions: primary human foreskin fibroblasts; actives raise or lower the signal
# Summary of the method: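 Primary human foreskin fibroblasts in the hDFCGF system were dosed with compound for 24 h, then TIMP-1 was measured by ELISA. Activity was fitted bidirectionally relative to DMSO control; parallel SRB staining assessed cytotoxicity.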
# [3] = read-out: Monokine induced gamma interferon (MIG), CXCL9 (gene 4283); assay: BSK_hDFCGF_MIG: BioMAP Diversity Plus: hDFCGF Assay for Monokine induced gamma interferon (MIG) Biomarker Activity (AID 2283063); conditions: primary human foreskin fibroblasts; actives raise or lower the signal
# Summary of the method: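 ELISA read-out of MIG from primary human dermal fibroblasts 24 h post-dosing. Gain or loss of signal fitted bidirectionally, DMSO as baseline.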
# [4] = read-out: Matrix Metallopeptidase 1 (MMP1), MMP1 (gene 4312); assay: BSK_hDFCGF_MMP1: BioMAP Diversity Plus: hDFCGF Assay for Matrix Metallopeptidase 1 (MMP1) Biomarker Activity (AID 2283064); conditions: primary human foreskin fibroblasts; actives raise or lower the signal
# Summary of the method: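 ELISA read-out of MMP1 from human foreskin fibroblasts (primary skin cells), 24 h post-dose. Gain or loss of signal was fitted bidirectionally versus DMSO negative control; cytotoxicity was checked by SRB in parallel cultures.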
# [5] = read-out: Vascular cell adhesion molecule 1 (VCAM1), VCAM1 (gene 7412); assay: BSK_hDFCGF_VCAM1: BioMAP Diversity Plus: hDFCGF Assay for Vascular cell adhesion molecule 1 (VCAM1) Biomarker Activity (AID 2283065); conditions: primary human foreskin fibroblasts; actives raise or lower the signal;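 for AC50: VCAM-1 protein level quantified by ELISA after 24 h chemical exposure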
# Summary of the method: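 Primary human foreskin fibroblasts (hDFCGF system) were dosed with chemical and VCAM-1 was measured by ELISA 24 h later. Bidirectional curve fitting used DMSO as negative control and activity baseline.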
# [6] = read-out: Plasminogen activator inhibitor-1 (PAI1), SERPINE1 (gene 5054); assay: BSK_hDFCGF_PAI1: BioMAP Diversity Plus: hDFCGF Assay for Plasminogen activator inhibitor-1 (PAI1) Biomarker Activity (AID 2283066); conditions: primary human foreskin fibroblasts; actives raise or lower the signal
# Summary of the method: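 PAI-1 levels in human dermal foreskin fibroblasts were quantified by ELISA 24 h after dosing, with gain or loss analysed against DMSO. Overt cytotoxicity was checked by sulforhodamine B total-protein staining in parallel cultures.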
# [7] = read-out: Intercellular Adhesion Molecule 1 (ICAM1), ICAM1 (gene 3383); assay: BSK_KF3CT_ICAM1: BioMAP Diversity Plus: KF3CT Assay for Intercellular Adhesion Molecule 1 (ICAM1) Biomarker Activity (AID 2283067); conditions: primary human keratinocytes with fibroblasts; actives raise or lower the signal
# Summary of the method: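 Human keratinocyte plus foreskin fibroblast primary co-culture was exposed to chemical for 24 h. ICAM-1 was then quantified by ELISA, and the data were fit bidirectionally against DMSO as the negative control and baseline.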
# [8] = read-out: Interferon-gamma inducible Protein 10 (IP10), CXCL10 (gene 3627); assay: BSK_KF3CT_IP10: BioMAP Diversity Plus: KF3CT Assay for Interferon-gamma inducible Protein 10 (IP10) Biomarker Activity (AID 2283068); conditions: primary human keratinocytes with fibroblasts; actives raise or lower the signal
# Summary of the method: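 Human keratinocyte plus foreskin fibroblast primary co-culture exposed to test chemical for 24 h; IP-10 measured by ELISA. Concentration-response fitted bidirectionally against DMSO control as baseline.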
# [9] = BSK_KF3CT_SRB: Viability Assessment in the BioMAP Diversity Plus: KF3CT Assay (AID 2283069); conditions: primary human keratinocytes with fibroblasts;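 note: fitted for both signal gain and loss against DMSO baseline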
# Summary of the method: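 SRB read-out at 560 nm (0.1% stain, TCA-fixed cells) gauges overt cytotoxicity in a human skin keratinocyte–fibroblast co-culture 24 h post-dosing. Signal change was fitted bidirectionally relative to DMSO control.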
# [10] = read-out: Interleukin-1 alpha (IL1a), IL1A (gene 3552); assay: BSK_KF3CT_IL1a: BioMAP Diversity Plus: KF3CT Assay for Interleukin-1 alpha (IL1a) Biomarker Activity (AID 2283070); conditions: primary human keratinocytes with fibroblasts; actives raise or lower the signal
# Summary of the method: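 Primary skin co-culture (keratinocytes, foreskin fibroblasts), 24 h exposure; ELISA for IL-1a; bidirectional curve fit vs DMSO.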
smiles,measurement,setting,value
CC(C)(OO)c1ccccc1,AC50,[1],34.8 µM (active)
same,AC50,[2],34.7 µM (active)
same,AC50,[3],34.4 µM (active)
same,AC50,[4],37.1 µM (active)
same,AC50,[5],28.6 µM (active)
same,AC50,[6],30.4 µM (active)
same,outcome,[7],inactive
same,outcome,[8],inactive
same,outcome,[9],inactive
same,outcome,[10],inactive
ClC1(Cl)C2(Cl)C3(Cl)C4(Cl)C(Cl)(Cl)C5(Cl)C3(Cl)C1(Cl)C5(Cl)C24Cl (stereo unspecified),outcome,[1],inactive
same,outcome,[2],inactive
same,outcome,[3],inactive
same,outcome,[4],inactive
same,outcome,[5],inactive
same,outcome,[6],inactive
same,outcome,[7],inactive
same,outcome,[8],inactive
same,outcome,[10],inactive
C(=NC1CCCCC1)=NC1CCCCC1,AC50,[1],13.8 µM (active)
same,AC50,[2],14.9 µM (active)
same,AC50,[3],26.8 µM (active)
same,AC50,[4],32.7 µM (active)
same,AC50,[5],10.7 µM (active)
same,AC50,[6],20 µM (active)
same,AC50,[7],20 µM (active)
same,AC50,[8],14.9 µM (active)
same,AC50,[9],15 µM (active)
same,AC50,[10],17.2 µM (active)
CCC(=O)C(CC(C)N(C)C)(c1ccccc1)c1ccccc1 (stereo unspecified),outcome,[1],inactive
same,outcome,[2],inactive
same,outcome,[3],inactive
same,outcome,[4],inactive
same,outcome,[5],inactive
same,outcome,[6],inactive
same,outcome,[7],inactive
same,outcome,[8],inactive
same,outcome,[10],inactive
O=C1C2(Cl)C3(Cl)C4(Cl)C(Cl)(Cl)C5(Cl)C3(Cl)C1(Cl)C5(Cl)C24Cl (stereo unspecified),AC50,[1],16.4 µM (active)
same,AC50,[2],30 µM (active)
same,AC50,[3],31 µM (active)
same,AC50,[4],19.3 µM (active)
same,AC50,[5],4.35 µM (active)
same,AC50,[6],8.81 µM (active)
same,AC50,[7],33 µM (active)
same,AC50,[10],22.9 µM (active)
CC(C)(C)CC(C)(C)c1ccc(O)cc1,AC50,[1],9.59 µM (active)
same,AC50,[2],8.77 µM (active)
same,AC50,[3],9.02 µM (active)
same,AC50,[4],6.98 µM (active)
same,AC50,[5],10.8 µM (active)
same,AC50,[6],8.03 µM (active)
same,AC50,[7],11.3 µM (active)
same,AC50,[8],10.1 µM (active)
same,AC50,[10],7.85 µM (active)
CC(C)CCCCCCOC(=O)c1ccccc1C(=O)OCCCCCCC(C)C,outcome,[1],inactive
same,outcome,[2],inactive
same,outcome,[3],inactive
same,outcome,[4],inactive
same,outcome,[5],inactive
same,outcome,[6],inactive
same,outcome,[7],inactive
same,outcome,[8],inactive
same,AC50,[10],1.58 µM (active)
ClC1=C(Cl)[C@]2(Cl)[C@H]3[C@H]([C@H]4C=C[C@H]3C4)[C@@]1(Cl)C2(Cl)Cl,outcome,[1],inactive
same,outcome,[2],inactive
same,outcome,[3],inactive
same,outcome,[4],inactive
same,AC50,[6],1.16 µM (active)
same,outcome,[7],inactive
same,outcome,[8],inactive
same,outcome,[9],inactive
same,outcome,[10],inactive
ClC(Cl)=C(Cl)C(Cl)=C(Cl)Cl,outcome,[1],inactive
same,AC50,[2],20 µM (active)
same,outcome,[3],inactive
same,AC50,[4],32 µM (active)
same,outcome,[5],inactive
same,AC50,[6],0.435 µM (active)
same,AC50,[7],32.4 µM (active)
same,AC50,[8],36.3 µM (active)
same,AC50,[9],34.1 µM (active)
same,AC50,[10],20 µM (active)
CCNc1nc(NC(C)(C)C)nc(SC)n1,outcome,[1],inactive
same,outcome,[2],inactive
same,outcome,[3],inactive
same,outcome,[4],inactive
same,outcome,[5],inactive
same,outcome,[6],inactive
same,outcome,[7],inactive
same,outcome,[8],inactive
same,outcome,[9],inactive
same,AC50,[10],20 µM (active)
CCCCC(CC)CO[N+](=O)[O-] (stereo unspecified),outcome,[1],inactive
same,outcome,[2],inactive
same,outcome,[3],inactive
same,outcome,[4],inactive
same,outcome,[5],inactive
same,outcome,[6],inactive
same,AC50,[7],30.9 µM (active)
same,AC50,[8],30.2 µM (active)
same,AC50,[9],36.4 µM (active)
same,outcome,[10],inactive
COP(=S)(OC)Oc1ccc(Sc2ccc(OP(=S)(OC)OC)cc2)cc1,outcome,[1],inactive
same,outcome,[2],inactive
same,outcome,[3],inactive
same,outcome,[4],inactive
same,outcome,[5],inactive
same,AC50,[6],0.382 µM (active)
same,outcome,[7],inactive
same,AC50,[8],20 µM (active)
same,outcome,[9],inactive
same,outcome,[10],inactive
O=Cc1cccc(Oc2ccccc2)c1,outcome,[1],inactive
same,outcome,[2],inactive
same,outcome,[3],inactive
same,outcome,[4],inactive
same,outcome,[5],inactive
same,outcome,[6],inactive
same,outcome,[7],inactive
same,outcome,[8],inactive
same,outcome,[9],inactive
same,outcome,[10],inactive
CC12CC1(C)C(=O)N(c1cc(Cl)cc(Cl)c1)C2=O (stereo unspecified),outcome,[1],inactive
same,outcome,[2],inactive
same,outcome,[3],inactive
same,outcome,[4],inactive
same,outcome,[5],inactive
same,outcome,[6],inactive
same,outcome,[7],inactive
same,outcome,[8],inactive
same,outcome,[10],inactive
Nc1cccc2ccccc12,AC50,[1],32 µM (active)
same,AC50,[2],27.7 µM (active)
same,outcome,[3],inactive
same,AC50,[4],33.1 µM (active)
same,AC50,[5],25.9 µM (active)
same,AC50,[6],20 µM (active)
same,outcome,[7],inactive
same,outcome,[8],inactive
same,outcome,[10],inactive
